The values below come from PubChem BioAssay (NCATS).

Several values for one entry are separate records, joined by “and”; a condition that tells them apart may be missing. Equal entries are not always repeated. Results filed as inconclusive are left out. Some structures have more than one record in an assay (separate samples or runs), and their calls can disagree. Activity calls are given as the source filed them. Calls follow the shape of the dose curve; as a rule, active = well fitted inhibition curve with a large enough effect in the repeat runs; inconclusive = weak or mixed curves; inactive = flat fitted curve, though single readings scatter.
% is scaled to controls: 0 for no effect and ±100 for the full control effect; potency is read from the fitted curve at half-maximal effect.

Chain of Cytochrome P450 2D6 (Homo sapiens) (P10635 whole entry, looked up): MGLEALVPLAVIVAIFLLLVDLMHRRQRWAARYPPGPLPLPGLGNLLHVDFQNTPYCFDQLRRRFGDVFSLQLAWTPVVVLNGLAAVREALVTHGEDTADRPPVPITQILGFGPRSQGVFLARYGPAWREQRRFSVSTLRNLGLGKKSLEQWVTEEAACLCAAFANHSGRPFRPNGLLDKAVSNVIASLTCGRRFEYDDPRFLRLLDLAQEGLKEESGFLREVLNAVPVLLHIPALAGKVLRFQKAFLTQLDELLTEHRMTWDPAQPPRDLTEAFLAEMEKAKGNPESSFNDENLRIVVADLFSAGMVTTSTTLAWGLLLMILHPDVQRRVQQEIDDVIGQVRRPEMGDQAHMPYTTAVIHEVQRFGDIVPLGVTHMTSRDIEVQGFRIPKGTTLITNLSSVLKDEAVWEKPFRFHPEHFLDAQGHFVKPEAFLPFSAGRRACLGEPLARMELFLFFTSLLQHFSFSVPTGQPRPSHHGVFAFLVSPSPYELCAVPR

In the experiment the target is Cytochrome P450 2D6 (Homo sapiens) (UniProt P10635). Description: Cytochrome P450 family 2 subfamily D member 6 (CYP2D6) small molecule antagonists: luciferase biochemical (cell-free) qHTS assay (AID 1645840). Also: nearly all actives have a fitted effect of over 55% in size. To be noted: P450-Glo CYP2D6 enzyme, luciferin luminescence, 1 h; series mostly up to 57.4 µM; activity change, negative = inhibition: at the top concentration. The procedure, abridged:
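P450-Glo luminescent screen: recombinant CYP2D6 enzyme–proluciferin substrate mix preincubated with compound 10 min at room temperature, then NADPH regeneration added for 1 h at room temperature. Detection reagent added for 20 min; luciferin light read as relative luminescence units.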
(In qHTS, concentration-response curves come from the screen itself.)
Turning to `COc1ccc2cc(OCC3(C(=O)O)CN(C(=O)c4ccc(F)cc4)C3)ccc2c1`, the “activity change, negative = inhibition” value is 8.9% (inactive).
In the case of `CO[C@@H]1COCC[C@@H]1N[C@@H]1CC[C@@](C(=O)N2CCc3ncc(C(F)(F)F)cc3C2)(C(C)C)C1`, the Potency was 16.9 µM (active).
Consider `CN(C)C/C=C/C(=O)Nc1ccc(C(=O)Nc2cccc(Nc3ncc(Cl)c(-c4c[nH]c5ccccc45)n3)c2)cc1`, for which the “activity change, negative = inhibition” value was 10.5% (inactive).
`CC1(C)C(=O)C(C)(C)c2cc(C(=O)Nc3ccc(C(=O)O)cc3)ccc21`: the “activity change, negative = inhibition” value was 13.8% (inactive).
As for `O=C(c1ccccn1)c1cnn2c(-c3ccncc3)ccnc12`, the Potency is 13.5 µM (active).
On to `O=C1NC(=Nc2ccccc2F)S/C1=C\c1ccc(C(=O)O)cc1`, for which the “activity change, negative = inhibition” value was -4.56% (inactive).
With `CNC(=O)COC(=O)NCCC1CCN(c2cccc(C)n2)CC1`, the “activity change, negative = inhibition” value was -3.49% (inactive).
On to `CNC(=O)c1ccc(Nc2ncc(C(F)(F)F)c(NCc3nccnc3N(C)S(C)(=O)=O)n2)cc1`, for which the “activity change, negative = inhibition” value was 7.37% (inactive).
Take `C=C1CC[C@@H]2[C@](C)(CO)[C@H](O)CC[C@@]2(C)[C@@H]1C/C=C1/C(=O)OC[C@H]1O`: the Potency entry was “inactive”.
With `O=c1c2cccnc2n(-c2cccc([N+](=O)[O-])c2)c(=O)n1Cc1ccncc1`, the Potency is 1.51 µM (active).
Take `NS(=O)(=O)OC[C@@H]1C[C@@H](n2ccc3c(N[C@H]4CCc5ccccc54)ncnc32)C[C@@H]1O`: the Potency entry is “inactive and 8.49 µM (active)”.
As for `N[C@@H](CC(=O)N1CCn2c(nnc2C(F)(F)F)C1)Cc1[nH]nc2c(F)c(F)ccc12`, the “activity change, negative = inhibition” value is 0.544% (inactive).
As to `CCOC(=O)[C@H](CCc1ccccc1)CC1(C(=O)N[C@H]2CCc3ccccc3N(CC(=O)O)C2=O)CCCC1`, the “activity change, negative = inhibition” value is 0.566% (inactive).
